Source: PubChem BioAssay (NCATS)
Results filed as inconclusive are left out. Unmarked numbers belong to inactive results. Active and inactive are the calls of the source. The call rests on the fitted dose curve; in most records, active means well fitted cell-killing curve with a large enough effect; inconclusive means small, poorly fitted or top-dose-only effect, or effect the other way; inactive means no such curve, though single readings can be large or run the other way.

assay: Quantitative High-Throughput drug screen in 47 multiple myeloma cell lines against the NCATS MIPE library collection: OPM1_PLB cell viability assay (AID 1918989); settings: CellTiter-Glo, 48 h; series mostly up to 45.8 µM; further: nearly all actives have a fitted effect of over 40% in size
Procedure, shortened: (§1)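 Plated at 500 cells per well, myeloma lines received MIPE 4.0 compounds by pin tool. Following 48 h culture at 37 °C, CellTiter-Glo luminescence gave viability relative to DMSO and media-only controls.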
Potency means the concentration at half of the fitted maximal effect.

SMILES | Potency
NC(=O)C1CCCc2c1[nH]c1ccc(Cl)cc21 (configuration not stated) | 4.69 µM (active)
Nc1ncnc2nc(-c3ccc(N4CCOCC4)nc3)cc(-c3cccc(Br)c3)c12 | 20.9 µM (active)
CNC(=O)c1ccc(C)c(-n2c(C)cc(OCc3ccc(F)cc3F)c(Br)c2=O)c1 | 13.2 µM (active)
COc1ccccc1[C@H](c1cccc2ccccc12)[C@@](C)(C#N)C(=O)N1CCC(c2cccc(C(F)(F)F)c2)CC1 | 5.9 µM (active)
COc1cc(F)c(F)c(Nc2ccc(I)cc2F)c1NS(=O)(=O)C1(C[C@H](O)CO)CC1 | 11.8 µM (active)
N#Cc1ccc(C(c2ccc(C#N)cc2)n2cncn2)cc1 | 16.6 µM (active)
CC(C)(Sc1ccc(CCN(CCCCC2CCCCC2)C(=O)NC2CCCCC2)cc1)C(=O)O | inactive
O=C1CCC(N2C(=O)c3ccccc3C2=O)C(=O)N1 (configuration not stated) | inactive
Cc1cc([C@@H](C)Nc2ccccc2C(=O)O)c2nc(N3CCOCC3)cc(=O)n2c1 | 17.1 µM (active)
Cc1cc2c(C(C)C)c(O)c(O)c(C=O)c2c(O)c1-c1c(C)cc2c(C(C)C)c(O)c(O)c(C=O)c2c1O | 10.5 µM (active)
Cc1cc2c(F)c(Oc3ncnn4cc(OC[C@@H](C)O)c(C)c34)ccc2[nH]1 | 20.9 µM (active)
CCn1c(-c2nonc2N)nc2cnc(Oc3cccc(NC(=O)c4ccc(OCCN5CCOCC5)cc4)c3)cc21 | 16.6 µM (active)
O=C1CCCC2=C1C(c1[nH]ncc1Cl)N=C(Nc1nc3ccccc3o1)N2 (configuration not stated) | 10.5 µM (active)
Cc1ccc(N(CC2=NCCN2)c2cccc(O)c2)cc1 | 23.5 µM (active)
O=c1ncn2nc(Sc3ccc(F)cc3F)ccc2c1-c1c(Cl)cccc1Cl | 16.6 µM (active)
CCc1cncnc1N1CCN(Cc2nc3ccc(C(F)(F)F)cc3[nH]2)CC1 | 18.7 µM (active)
Cc1ccc(NC(=O)c2cccc(C(C)(C)C#N)c2)cc1Nc1ccc2ncn(C)c(=O)c2c1 | 14.8 µM (active)
COc1cc2c(cc1OC)CN(CCc1ccc(NC(=O)c3cccc4c(=O)c5cccc(OC)c5[nH]c34)cc1)CC2 | 16.6 µM (active)
CCCn1c(=O)c2[nH]c(C34CC5CC3C[C@@H](C5)C4)nc2n(CCC)c1=O | inactive
COc1ccc(-c2ccc3c(N4CCOC[C@H]4C)nc(N4CCOC[C@H]4C)nc3n2)cc1CO | 0.0148 µM (active)
CCCCCCCc1ccc(CCc2cccc(O)c2C(=O)O)cc1 | 20.9 µM (active)
CC[C@@H](C)[C@H](NC(=O)[C@H](CC1CCCCC1)NC(=O)c1ccno1)C(=O)N1CCC2(CCc3ccccc32)CC1 | inactive
O=C(Nc1ccc(F)c(C(F)(F)F)c1)Nc1nnc(-c2ccncc2)s1 | 13.2 µM (active)

assay: Quantitative High-Throughput drug screen in 47 multiple myeloma cell lines against the NCATS MIPE library collection: SKMM1_PLB cell viability assay (AID 1919863); settings: SKMM1 myeloma viability, CellTiter-Glo ATP, 48 h; viability: hits give low values; further: nearly all actives have a fitted effect of over 35% in size
Procedure, shortened: as §1

SMILES | viability [%] | Potency
NC(=O)C1CCCc2c1[nH]c1ccc(Cl)cc21 (configuration not stated) | 110 | 
CNC(=O)c1ccc(C)c(-n2c(C)cc(OCc3ccc(F)cc3F)c(Br)c2=O)c1 | 116 | 
COc1ccccc1[C@H](c1cccc2ccccc12)[C@@](C)(C#N)C(=O)N1CCC(c2cccc(C(F)(F)F)c2)CC1 |  | 5.9 µM (active)
N#Cc1ccc(C(c2ccc(C#N)cc2)n2cncn2)cc1 |  | 6.62 µM (active)
CC(C)(Sc1ccc(CCN(CCCCC2CCCCC2)C(=O)NC2CCCCC2)cc1)C(=O)O |  | 14.8 µM (active)
O=C1CCC(N2C(=O)c3ccccc3C2=O)C(=O)N1 (configuration not stated) |  | 23.5 µM (active)
Cc1cc([C@@H](C)Nc2ccccc2C(=O)O)c2nc(N3CCOCC3)cc(=O)n2c1 |  | 27 µM (active)
Cc1cc2c(C(C)C)c(O)c(O)c(C=O)c2c(O)c1-c1c(C)cc2c(C(C)C)c(O)c(O)c(C=O)c2c1O |  | 29.6 µM (active)
O=C1CCCC2=C1C(c1[nH]ncc1Cl)N=C(Nc1nc3ccccc3o1)N2 (configuration not stated) |  | 10.5 µM (active)
Cc1ccc(N(CC2=NCCN2)c2cccc(O)c2)cc1 |  | 29.6 µM (active)
NCCCC(N)(C(=O)O)C(F)F (configuration not stated) | 97 | 
COc1nc(-c2ccc3c(c2)OCO3)n(-c2ccc(NC(=O)CSc3ccccc3)cc2)n1 | 123 | 
CCc1cncnc1N1CCN(Cc2nc3ccc(C(F)(F)F)cc3[nH]2)CC1 |  | 18.7 µM (active)
Cc1ccc(NC(=O)c2cccc(C(C)(C)C#N)c2)cc1Nc1ccc2ncn(C)c(=O)c2c1 |  | 1.66 µM (active)
Cc1c(CCOc2ccc(C(=O)O)cc2)c2cc(Cl)ccc2n1C(c1ccccc1)c1ccccc1 | 110 | 
COc1ccc(-c2ccc3c(N4CCOC[C@H]4C)nc(N4CCOC[C@H]4C)nc3n2)cc1CO |  | 0.0148 µM (active)
Cc1cc(SCc2sc(-c3ccc(C(F)(F)F)cc3)nc2C)ccc1OCC(=O)O |  | 16.6 µM (active)
CCC(=O)N[C@H]1CC[C@H](C(=O)N(C)c2ccc(-c3nc4ccccc4o3)cc2)C1 | 132 | 
O=C(Nc1ccc(F)c(C(F)(F)F)c1)Nc1nnc(-c2ccncc2)s1 |  | 8.33 µM (active)
